The nature of test [1]: NCI Yeast Anticancer Drug Screen. Data for the rad50 strain (AID 155).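 Also: 0% = growth of vehicle-only cultures of the same strain.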 The conditions noted are these: S. cerevisiae rad50 strain growth inhibition, stronger effect = higher value. In short, it runs like this: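 Inhibition values express reduced yeast growth in compound-treated cultures relative to vehicle-treated controls.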
Test [2] can be described thus: NCI Yeast Anticancer Drug Screen. Data for the mec2-1 strain (AID 157). The note with it: S. cerevisiae mec2-1 strain, stronger effect = higher value. A digest of the protocol: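 Test agents were screened against the mec2-1 yeast strain, with defined DNA repair or cell cycle alteration. Growth was scored as inhibition against vehicle-only controls.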
Test [3] in a line: NCI Yeast Anticancer Drug Screen. Data for the sgs1 mgt1 strain (AID 161).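 Also: 0% = growth of cultures given vehicle only.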 The note with it: S. cerevisiae sgs1 mgt1 strain, stronger effect = higher value. A digest of the protocol:
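Mutant yeast exposed to compound; growth scored against vehicle-only wells.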

Test [4] in a line: NCI Yeast Anticancer Drug Screen. Data for the cln2 rad14 strain (AID 165).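 Also: 0% = growth equal to vehicle treated cultures.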 The conditions noted are these: S. cerevisiae cln2 rad14 strain, stronger effect = higher value. In short, it runs like this: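 Growth of compound-exposed yeast (cln2 rad14 genotype) measured and expressed as inhibition relative to vehicle.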
A short description of test [5]: NCI Yeast Anticancer Drug Screen. Data for the mlh1 rad18 strain (AID 175). The conditions noted are these: S. cerevisiae mlh1 rad18 strain growth inhibition, stronger effect = higher value. A digest of the protocol: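 In this whole-cell yeast screen, a strain with altered DNA damage repair is challenged with compound, and its growth is measured against matched vehicle-treated controls.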

A short description of test [6]: NCI Yeast Anticancer Drug Screen. Data for the bub3 strain (AID 167). The conditions noted are these: S. cerevisiae bub3 mutant strain, stronger effect = higher value. In short, it runs like this: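 Steps: expose the mutant yeast strain to compound; grow alongside vehicle-treated cultures; measure growth; express inhibition against the vehicle cultures.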
Setting [7] is: at 5.0 µM (retest, dose inferred, filed as 0.5).
[8] abbreviates: at 50.0 µM (retest, dose inferred, filed as 5.0).

SMILES strings stand for the structures. Compounds without any hit were thinned out: in the full panel of roughly 79,000, 15% have a hit. A number with no mark means an inactive call. Activity calls are given as the source filed them. Rule as the data show it: active = growth inhibition above about 70%; inactive = the rest.

From PubChem BioAssay (NCI) come the findings set out here.

As to `NC1=NC2=C(CCCC2)C(c2cccs2)S1` (stereo not drawn), the growth inhibition in test [1] (setting [7]) was 57%; in test [1] (setting [8]) it was 82% (active); in test [1] (at 50.0 µM), 65.8%; in test [2] (setting [7]), 39%; in test [2] (setting [8]), 78% (active); in test [2] (at 50.0 µM), 32.4%. For the same compound, the growth inhibition in test [3] (setting [7]) was 76% (active); in test [3] (setting [8]), 87% (active); in test [3] (at 50.0 µM), 75.7% (active); in test [4] (setting [7]) it was 45%; in test [4] (setting [8]) it was 49%; in test [4] (at 50.0 µM), 37%. Moreover, the values for the growth inhibition in test [5] (setting [7]), in test [5] (setting [8]) and in test [5] (at 50.0 µM) were 61%, 92% (active) and 60.6%, respectively.
Take `c1cc2c3c(c1)[I+]c1cccc(c1-3)[I+]2`: the growth inhibition was 51% in test [1] (setting [7]); 67% in test [1] (setting [8]); 69.8% in test [1] (at 50.0 µM); 34% in test [2] (setting [7]); 58% in test [2] (setting [8]); 27.1% in test [2] (at 50.0 µM). Moreover, the growth inhibition in test [3] (setting [7]) was 53%; in test [3] (setting [8]), 80% (active); in test [3] (at 50.0 µM), 65.9%; in test [4] (setting [7]), 24%; in test [4] (setting [8]), 40%; in test [4] (at 50.0 µM) it was 45%. In addition, the growth inhibition was 39% in test [6] (setting [7]); 31% in test [6] (setting [8]); 36.3% in test [6] (at 50.0 µM); 64% in test [5] (setting [7]); 88% (active) in test [5] (setting [8]); 55.9% in test [5] (at 50.0 µM).
Turning to `COc1ccc(/C=C/C(=N/NC(=O)c2ccccc2)C(C)CN(C)C)cc1` (stereo not drawn), the growth inhibition in test [1] (setting [7]) was -3%; in test [1] (setting [8]) it was 4%; in test [1] (at 50.0 µM) it was 6.15%; in test [2] (setting [7]), 1%; in test [2] (setting [8]) it was 4%; in test [2] (at 50.0 µM), 16.3%. Moreover, the growth inhibition in test [3] (setting [7]) was 3%; in test [3] (setting [8]) it was 2%; in test [3] (at 50.0 µM) it was 6.9%; in test [4] (setting [7]) it was 1%; in test [4] (setting [8]), -2%; in test [4] (at 50.0 µM), 49.2%. Moreover, the growth inhibition in test [6] (setting [7]) was -5%; in test [6] (setting [8]), -7%; in test [6] (at 50.0 µM) it was -8.2%; in test [5] (setting [7]) it was -1%; in test [5] (setting [8]), -64%; in test [5] (at 50.0 µM), 7.45%.
Consider `Cn1c(=O)nc2n(-c3ccc(Cl)cc3)c3cc(Cl)ccc3nc-2c1=O`, for which the growth inhibition was 7% in test [1] (setting [7]); 20% in test [1] (setting [8]); 20.6% in test [1] (at 50.0 µM); 4% in test [2] (setting [7]); 9% in test [2] (setting [8]); 24.1% in test [2] (at 50.0 µM). The growth inhibition in test [3] (setting [7]) was 9%; in test [3] (setting [8]), 15%; in test [3] (at 50.0 µM), 7.8%; in test [4] (setting [7]), 15%; in test [4] (setting [8]), 20%; in test [4] (at 50.0 µM), 16.9%. Moreover, the growth inhibition in test [6] (setting [7]) is 17%; in test [6] (setting [8]), 18%; in test [6] (at 50.0 µM), -6.9%; in test [5] (setting [7]) it was 7%; in test [5] (setting [8]), 20%; in test [5] (at 50.0 µM), 77% (active).
With `CCCCCCCCCCCCNCc1ccc(Cl)c(Cl)c1`, the growth inhibition in test [1] (setting [7]) was 72% (active); in test [1] (setting [8]) it was 96% (active); in test [1] (at 50.0 µM), 99.8% (active); in test [2] (setting [7]) it was 91% (active); in test [2] (setting [8]), 98% (active); in test [2] (at 50.0 µM), 99.7% (active). Further, the growth inhibition in test [3] (setting [7]) was 89% (active); in test [3] (setting [8]) it was 98% (active); in test [3] (at 50.0 µM), 99.8% (active); in test [4] (setting [7]), 58%; in test [4] (setting [8]), 90% (active); in test [4] (at 50.0 µM), 99.6% (active). The growth inhibition in test [6] (setting [7]) was 76% (active); in test [6] (setting [8]) it was 96% (active); in test [6] (at 50.0 µM) it was 97% (active); in test [5] (setting [7]), 87% (active); in test [5] (setting [8]), 96% (active); in test [5] (at 50.0 µM), 99.7% (active).
`CCCCCC(CN(C)C)C(O)/C=C\c1ccccc1` (stereo not drawn): the growth inhibition was 0% in test [1] (setting [7]); -8% in test [1] (setting [8]); 74.7% (active) in test [1] (at 50.0 µM); -1% in test [2] (setting [7]); -4% in test [2] (setting [8]); 48.6% in test [2] (at 50.0 µM). For the same compound, the growth inhibition in test [3] (setting [7]) was -10%; in test [3] (setting [8]), -22%; in test [3] (at 50.0 µM), 72.1% (active); in test [4] (setting [7]), -1%; in test [4] (setting [8]), -6%; in test [4] (at 50.0 µM) it was 4.9%. Further, the growth inhibition in test [6] (setting [7]) is -2%; in test [6] (setting [8]), -10%; in test [6] (at 50.0 µM) it was 1.6%; in test [5] (setting [7]), 8%; in test [5] (setting [8]), -9%; in test [5] (at 50.0 µM) it was 68.5%.
Consider `O=C(O)C1(Cc2ccc3c(c2)CCC3)Cc2ccccc2C1=O` (stereo not drawn), for which the growth inhibition was 9% in test [1] (setting [7]); 9% in test [1] (setting [8]); 89.9% (active) in test [1] (at 50.0 µM); -6% in test [2] (setting [7]); -6% in test [2] (setting [8]); 92.4% (active) in test [2] (at 50.0 µM). The growth inhibition is 3% in test [3] (setting [7]); 3% in test [3] (setting [8]); 87.5% (active) in test [3] (at 50.0 µM); 3% in test [4] (setting [7]); 3% in test [4] (setting [8]); 88.2% (active) in test [4] (at 50.0 µM). For the same compound, the growth inhibition in test [5] (setting [7]) is 1%; in test [5] (setting [8]), 1%; in test [5] (at 50.0 µM) it was 87% (active).
Regarding `COc1ccc(C2=C(Cl)C(=O)N(c3ccccc3Cl)C(=O)C2(Cl)Cl)cc1`, the growth inhibition was 19% in test [1] (setting [7]); 96% (active) in test [1] (setting [8]); 92.7% (active) in test [1] (at 50.0 µM); -1% in test [2] (setting [7]); 95% (active) in test [2] (setting [8]); 98.7% (active) in test [2] (at 50.0 µM). The growth inhibition is 17% in test [3] (setting [7]); 97% (active) in test [3] (setting [8]); 97.5% (active) in test [3] (at 50.0 µM); -5% in test [4] (setting [7]); 96% (active) in test [4] (setting [8]); 71.5% (active) in test [4] (at 50.0 µM). In addition, the values for the growth inhibition in test [5] (setting [7]), in test [5] (setting [8]) and in test [5] (at 50.0 µM) were 17%, 80% (active) and 97.4% (active), respectively.
Regarding `CCOC(=O)c1ccc(NC(=O)CCl)cc1`, the growth inhibition was 3% in test [1] (setting [7]); 99% (active) in test [1] (setting [8]); 51.9% in test [1] (at 50.0 µM); 8% in test [2] (setting [7]); 98% (active) in test [2] (setting [8]); 38.7% in test [2] (at 50.0 µM). The growth inhibition in test [3] (setting [7]) is 21%; in test [3] (setting [8]), 98% (active); in test [3] (at 50.0 µM) it was 67.5%; in test [4] (setting [7]) it was 8%; in test [4] (setting [8]) it was 91% (active); in test [4] (at 50.0 µM) it was 28.7%. Further, the growth inhibition is 0% in test [6] (setting [7]); 95% (active) in test [6] (setting [8]); 40% in test [6] (at 50.0 µM); 12% in test [5] (setting [7]); 99% (active) in test [5] (setting [8]); 64.2% in test [5] (at 50.0 µM).
